Laboratory results published in PubChem BioAssay (NCATS).
Active and inactive are the calls of the source. The call rests on the fitted dose curve; in most records, active means well fitted activation curve with a large enough effect; inconclusive means small, poorly fitted or top-dose-only effect; inactive means no such curve, though single readings can be large or run the other way.

target: Cytochrome P450 3A4 (Homo sapiens) (UniProt P08684); assay: qHTS Assay for Activators of Cytochrome P450 3A4 (AID 885); conditions: recombinant CYP3A4, Luciferin-PPXE luminescence, 60 min; series mostly up to 57.1 µM; further: nearly all actives have a fitted effect of over 65% in size
Sequence (P08684 whole entry, looked up): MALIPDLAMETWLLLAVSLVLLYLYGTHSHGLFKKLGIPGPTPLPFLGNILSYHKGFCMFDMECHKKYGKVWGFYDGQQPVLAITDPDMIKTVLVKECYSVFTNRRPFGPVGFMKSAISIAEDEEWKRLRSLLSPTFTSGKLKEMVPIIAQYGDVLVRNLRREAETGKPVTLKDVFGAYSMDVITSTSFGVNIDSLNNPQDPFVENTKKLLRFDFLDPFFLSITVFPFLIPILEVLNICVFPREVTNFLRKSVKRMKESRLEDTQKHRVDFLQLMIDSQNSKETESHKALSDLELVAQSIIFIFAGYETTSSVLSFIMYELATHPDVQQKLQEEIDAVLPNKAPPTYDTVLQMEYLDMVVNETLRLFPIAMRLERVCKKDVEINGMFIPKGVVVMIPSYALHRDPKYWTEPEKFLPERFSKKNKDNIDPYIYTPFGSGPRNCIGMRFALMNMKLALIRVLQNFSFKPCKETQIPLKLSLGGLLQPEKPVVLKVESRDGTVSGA
Protocol: NIH Molecular Libraries Screening Centers Network [MLSCN]
NIH Chemical Genomics Center [NCGC]
The P450 gene superfamily is involved in the metabolism and clearance of xenobiotics. This assay used human CYP3A4 to measure the dealkylation of luciferin-6' phenylpiperazinylyl (Luciferin-PPXE; […]) to luciferin. The luciferin is then measured by luminescence after the addition of a luciferase detection reagent. Luciferin-PPXE concentration in the assay was equal to its KM for CYP3A4. Inhibitors and some substrates limit the production of luciferin, and decrease measured luminescence; activators increase the production of luciferin and luminescence.
NCGC Assay Protocol Summary:
Two uL of enzyme and substrate mix (final concentrations: 20nM CYP3A4, 25uM Luciferin-PPXE, 200mM KPO4) were dispensed into a white, solid bottom 1536-well microtiter plate. 23nL of compound was transferred by a pin tool. The plate was incubated at RT for 10 min. Two uL of an NADPH regeneration solution (Promega supplied reagent) was dispensed and the reaction was allowed to continue for 60 min at RT. Then the reaction was stopped by reconstituted luciferin detection buffer. After another 20 min of incubation the plate was read on the ViewLux (Perkin Elmer) at 60 sec exposure and 2x2 binning. This protocol was carried out with Promega-Glo reagents and further information can be found at http://www.promega.com/tbs/tb325/tb325.pdf. Data were normalized to the to AC100 inhibition (57 uM ketoconazole).
Keywords: P450, CYP2D6, Luciferase, MLSMR, MLSCN, NIH Roadmap, qHTS, NCGC

Activity change, positive = activation, inactive:
CC(=O)O[C@H]1C2=CO[C@H](C)[C@H]3[C@H]4C5=C([C@H](O)[C@H]6O[C@@H]6C5=O)[C@H](O[C@H]4C)[C@@]23C(=O)[C@H]2O[C@@H]21 -42.7% [at 11.4 µM]
O=C1[C@H]2[C@H]3[C@H](O)[C@H](O)C/C(=N/OC[C@@H](O)COCc4ccco4)[C@H]3CC[C@@H]2C(=O)N1C1CCCCC1 -43.8% [at 11.4 µM]
COC(=O)C1=C(C)N(Cc2ccccc2)C2=C3C(=O)CCCC3[C@@](O)(C(=O)OC)C(=O)N2C1c1ccccc1 (stereo not given in full) -36% [at 11.4 µM]
CCCCCCCC#Cc1ccccc1C(NC(=O)OC)C(C(=O)OC)C(=O)OC (stereo not given) -56.4% [at 11.4 µM]
COC(=O)C/C=C/C(C)C(OCc1cccc(Br)c1)C(C)C(OC)C1CCCCC1 (stereo not given) -58% [at 11.4 µM]
COc1ccc(C#CC2C=CC(OC(C)=O)C(COC(C)=O)O2)cc1 (stereo not given) -88.8% [at 11.4 µM]
C[C@@H]1O[C@H]2C3=C(C(=O)[C@H]4O[C@@H]4[C@H]3O)[C@@H]1[C@@H]1[C@@H](C)OC=C3[C@H](O)[C@H]4O[C@@H]4/C(=N\OCc4ccccc4)[C@]312 -31.8% [at 11.4 µM]
CC(=O)OCC1OC(c2ccc3c(c2)OCO3)C=CC1OC(C)=O (stereo not given) -75.4% [at 11.4 µM]
C=CCOC(=O)C(C(C)=O)C(NC(=O)OC)c1cccc(C)c1 (stereo not given) -86.6% [at 11.4 µM]
CO[C@H]1COC(=O)C/C=C\[C@H](C)[C@@H](OC)COC(=O)[C@@H](C)COC(=O)C/C=C\[C@@H]1C -56.2% [at 11.4 µM]
CCCNC(=O)OC[C@@H]1O[C@H](CCO/N=C\[C@@H](C)[C@H](OCc2ccccc2)C(C)C)C=C[C@@H]1Oc1ccc(OC)cc1 -83.7% [at 11.4 µM]
CC1Cc2c(COc3ccccc3)nc3c(c2CO1)CN(CCOc1ccccc1)CC3 (stereo not given) -42% [at 11.4 µM]
COc1ccc(-c2ccccc2C2NC(C(=O)O)CCC2C)cc1 (stereo not given) -42% [at 11.4 µM]
C=CC[C@@H]1C=C[C@@H](O/N=C(/C)CCC(=O)OC[C@@H]2O[C@H](C#Cc3ccccc3)C=C[C@@H]2Oc2ccc(C)cc2)[C@@H](CO)O1 -97.7% [at 11.4 µM]
Cc1ccc(S(=O)(=O)N[C@@H]2COC(=O)C/C=C\[C@H](C)COC(=O)N[C@@H](C)C(=O)C/C=C\[C@H]2C)cc1 -86.3% [at 11.4 µM]
Cc1ccc(/C=C/C2=CC3(C)CC2(C)C(c2ccc(C)cc2)CC3=O)cc1 (stereo not given) -95.3% [at 11.4 µM]
O=C(N/N=C1/C[C@@H](O)[C@@H](O)[C@@H]2[C@@H]3C(=O)N(Cc4ccc5c(c4)OCO5)C(=O)[C@H]3CC[C@H]12)OCc1ccccc1 -89.7% [at 11.4 µM]

Potency, inactive:
FC(F)(F)c1ccc(C2[C@H]3CN(CC4CCCCC4)[C@H](c4ccccc4)C34CC2(c2cccnc2)C4)cc1 (stereo not given in full)
O=C(O)c1sccc1S(=O)(=O)Nc1ccc(Cl)cc1
COC(=O)[C@@H]1C[C@@H]2CC[C@@H](O)C[C@@H]2N1Cc1ccc(N2CCOCC2)cc1
COC(=O)c1ccc(C23CC4(C2)[C@H](CN(CC2CCCCC2)[C@@H]4c2ccccc2)C3c2ccccc2)cc1 (stereo not given in full)
CN1C[C@@H]2C(c3ccccc3)C3(c4ccc(C#N)cc4)CC2(C3)[C@H]1c1ccccc1 (stereo not given in full)
COc1cc(OC)c2c(c1)OC(c1ccccc1)CC2=O (stereo not given)
COc1c(CC(=O)c2cc3c(cc2O)OC(C)(C)C(O)C3)ccc2c1C=CC(C)(C)O2 (stereo not given)
CC(=O)N1[C@H](C)C=C[C@]1(Cc1ccccc1)C(=O)NCc1ccccn1
CCC1=C(OC(=O)N(CC)CC)N2C(=O)OC(=NCc3ccccc3)[C@]2(C)[C@H]2C1=CC[C@H]1C(=O)N(CC(=O)OC)C(=O)[C@H]12
COc1ccc2c(c1OC)C(Cc1ccccc1)N1CCc3cc4c(cc3C1=C2)OCO4 (stereo not given)
COC(=O)c1ccc(C(NC(=O)OCc2ccccc2)/C(=C/[C@@H](C)C(=O)NCc2nc3ccccc3s2)c2cccnc2)cc1 (stereo not given in full)
COc1cc2c(Cc3c4c5c(cc(OC)c(OC)c5c5c(OC)c(OC)ccc35)CCN4C)c3c4c(cc(OC)c(OC)c4c2cc1OC)CCN3C
C[C@@H]1C=C[C@](Cc2ccccc2)(C(=O)NCC2CC2)N1C(=O)c1ccccc1
CC(Cc1ccccc1)C(=O)N[C@@H](CO)Cc1ccccc1 (stereo not given in full)
COc1c2ccoc2c(OC)c2oc(=O)ccc12
O=c1oc2ccccc2c2oc3cc(O)c(O)cc3c12
CCC1=C2CC[C@H]3C(=O)N(c4ccccc4)C(=O)[C@H]3[C@H]2[C@@]2(C)C(=NCC3CC3)OC(=O)N2C1=O
COC(=O)CCCCCN1C(=O)NC(CC2CC2)C(C(=O)OCc2ccccc2)=C1C (stereo not given)
CCC1=C(OC(=O)N(CC)CC)N2C(=O)OC(=NCCOC)[C@]2(C)[C@H]2C1=CC[C@H]1C(=O)NC(=O)[C@H]12
CCC1=C(OC(=O)N(CC)CC)N2C(=O)OC(=NCCc3c[nH]c4ccccc34)[C@]2(C)[C@H]2C1=CC[C@H]1C(=O)N(C)C(=O)[C@H]12
COC(=O)c1cccc(C23CC4(C2)[C@H](CN(CC2CCCCC2)[C@@H]4c2ccccc2)C3c2ccc(Cl)nc2)c1 (stereo not given in full)
C=C1C(=O)OC2C[C@@]3(C)CCCC(=C)[C@@H]3CC12 (stereo not given in full)
COC(=O)c1ccc(C(NC(=O)OCc2ccccc2)/C(=C/[C@@H](C)C(=O)NC2CCCCC2)c2cccnc2)cc1 (stereo not given in full)
